In ChEMBL document CHEMBL1157539, “Thousands of chemical starting points for antimalarial lead identification” (Nature, 2010) one finds Inhibition data, which are given here for 53 compounds.

Format in all cases: functional
Assay [1] concerns Plasmodium falciparum. As to the kind of experiment: GSK_TCMDC: Inhibition of Plasmodium falciparum 3D7 in whole red blood cells, using parasite LDH activity as an index of growth. Test compounds present at 2uM.
Assay [2] deals with Plasmodium falciparum. As to the kind of experiment: GSK_TCMDC: Inhibition of Plasmodium falciparum Dd2 in whole red blood cells, using parasite LDH activity as an index of growth. Test compounds present at 2uM.
For assay [3], the system named is HepG2. As to the kind of experiment: GSK_TCMDC: Percent inhibition of human HepG2 cell line. Test compounds present at 10uM.

Regarding `O=S(=O)(Nc1cccc(CCN2CCC(N3CCCCC3)CC2)c1)c1ccc(Cl)cc1`, the Inhibition amounted to 94% in assay [1], 23% in assay [2] and 18% in assay [3].
Take `Oc1ccc(CCNc2nc(N/N=C/C=C/c3ccc(Cl)cc3)nc(N3CCNCC3)n2)cc1`: the values for the Inhibition in assay [1], in assay [2] and in assay [3] were 98%, 52% and 17%, respectively.
With `CC(C)(C)c1cc(C(=O)N2CCN(c3ccc(C(F)(F)F)cn3)CC2)n(Cc2ccc(F)cc2)n1`, the Inhibition was found to be 88% in assay [1], 26% in assay [2] and 4% in assay [3].
Turning to `CCc1ccc(CN(Cc2ccc(C)cc2)Cc2ccc(NC(C)=O)cc2)cc1`, the Inhibition stood at 89% in assay [1], 79% in assay [2] and 6% in assay [3].
As for `Cc1cc(C(F)(F)F)nn1-c1ccc(NC(=O)c2ccco2)cc1`, the Inhibition worked out at 94% in assay [1], 93% in assay [2] and 14% in assay [3].
The matching figures for `O=C1Nc2cccc3c2C1(CCCCN1CCC(c2c(-c4ccc(F)cc4)[nH]c4ccccc24)CC1)CCC3` (centres undefined): 91%, 28% and 25%.
The matching figures for `N#Cc1ccc(CN2CCCN(c3ccc(NC(=O)c4ccc(F)cc4)cc3)CC2)cc1.O=C(O)C(F)(F)F`: 90%, 61% and 12%.
For `CN1CCC(NCc2ccc(-c3ccc(Cl)cc3)cc2)CC1`, in that order: 99%, 43% and 50%.
As to `Nc1nc(N)c2c(n1)CCC(c1ccccc1)C2` (centres undefined), the values for the Inhibition in assay [1], in assay [2] and in assay [3] were 93%, 0% and 55%, respectively.
On to `Fc1ccc(Nc2nnc(CNC3CCN(Cc4ccc(Cl)c(Cl)c4)CC3)[nH]2)cc1`, for which the Inhibition in assay [1] is 100%; in assay [2], 36%; in assay [3], 18%.
For `CS(=O)(=O)Nc1ccc(OCCCCCCOc2ccc(NS(C)(=O)=O)cc2)cc1`, in that order: 93%, 82% and 3%.
Take `c1ccc2[nH]c(-c3ccc(-c4ccc(CN5CCCCC5)cc4)s3)nc2c1`: the Inhibition in assay [1] turned out to be 100%; in assay [2] it was 69%; in assay [3], 41%.
In the case of `CC(Oc1cccc(Cl)c1)C(=O)N1CCc2ccccc21` (centres undefined), the figures for the Inhibition in assay [1], in assay [2] and in assay [3] were 94%, 77% and 4%, respectively.
For `Cc1ccc(S(=O)(=O)N(CCCN2CCN(C)CC2)Cc2csc(-c3ccc(CNCc4ccccc4)cc3)n2)cc1.O=C(O)C(F)(F)F`, in that order: 97%, 90% and 15%.
`Cc1ncccc1C(=O)Nc1cccc(-c2cccc(-c3nc4cc(C(F)(F)F)ccc4[nH]3)c2)c1`: the Inhibition in assay [1] was found to be 96%; in assay [2], 30%; in assay [3], 34%.
For `CC(C)N1CCC(N(Cc2ccc(-c3ccc(C(F)(F)F)cc3)cc2)C(=O)Cn2c(SCc3cccc(F)c3F)nc(=O)c3ccccc32)CC1.O=C(O)C(O)C(O)C(=O)O`, in that order: 91%, 75% and 74%.
The matching figures for `O=C(Cc1cccc(Cl)c1)N1CCc2cc3nccc(N4CCN5CCC[C@H]5C4)c3cc21`: 96%, 4% and 14%.
The matching figures for `CCOc1ccc(C(=O)Nc2cc(Br)c3c(c2)CNCC3)cc1C#N.Cl`: 97%, 32% and 17%.
For `Nc1ccc2[nH]cc(C3CCN(CC4CCC(NC(=O)/C=C/c5ccc(Cl)c(Cl)c5)CC4)CC3)c2n1` (centres undefined), the figures for the Inhibition in assay [1], in assay [2] and in assay [3] were 100%, 93% and 18%, respectively.
The matching figures for `COc1ccc(NC(=O)c2ccc(-c3nc(-c4ccc(Cl)cc4)cs3)cc2)cc1N1CCN(C)CC1`: 91%, 34% and 30%.
The matching figures for `O=C(Nc1cncc(NC(=O)c2ccc(Cl)c(Cl)c2)c1)c1ccc(Cl)c(Cl)c1`: 100%, 70% and 12%.
For `Cc1cccc2nc(-c3ccc(-c4cccc(CN5CCC(C(N)=O)CC5)c4)s3)[nH]c12.O=C(O)C(F)(F)F`, in that order: 86%, 16% and 1%.
Regarding `CN(C)CCCOc1ccc(CCNCc2cccc(Oc3ccc(Cl)cc3)c2)cc1.O=C(O)C(F)(F)F`, the Inhibition in assay [1] worked out at 94%; in assay [2], 26%; in assay [3], 57%.
As to `OC(CNC1CCCCC1)Cn1c2ccccc2c2ccccc21` (centres undefined), the Inhibition is 97% in assay [1], 92% in assay [2] and 11% in assay [3].
The matching figures for `O=C(/C=C/c1ccc(Cl)c(Cl)c1)NCCCCCN1CCC(NC(=O)c2cc(Cl)ccc2F)CC1`: 92%, 32% and 48%.
Consider `Br.CC1(C)NC(N)=NC(=N)N1OCCCOc1ccccc1Cl`, for which the Inhibition in assay [1] came out at 96%; in assay [2], 94%; in assay [3], 64%.
Turning to `O=C(O)C(F)(F)F.O=[N+]([O-])c1cccc(CNC2CCN(Cc3ccc(Cl)c(Cl)c3)CC2)c1`, the Inhibition in assay [1] was 100%; in assay [2] it was 71%; in assay [3] it was 5%.
`O=C(Nc1ccsc1C(=O)NC1CCCCC1)c1ccc(F)cc1`: the Inhibition in assay [1] came to 86%; in assay [2] it was 11%; in assay [3] it was 3%.
Consider `CN(C)C(=S)N/N=C1/C(=O)Nc2ccc(OC(F)(F)F)cc21`, for which the Inhibition in assay [1] is on record as 93%; in assay [2], 52%; in assay [3] it was 36%.
For `CCN(CCO)CCCC(C)Nc1ccnc2cc(Cl)ccc12.O=S(=O)(O)O` (centres undefined) [HYDROXYCHLOROQUINE SULFATE], in that order: 99%, 0% and 3%.
In the case of `COc1ccc(CCN(C)CCOc2ccc(NC(=O)COc3ccc4sc5ccccc5c(=O)c4c3)cc2)cc1OC`, the Inhibition is 100% in assay [1], 91% in assay [2] and 99% in assay [3].
The matching figures for `CCCCCCN1CCC(NCc2ccc(C(F)(F)F)cc2)CC1.O=C(O)C(F)(F)F`: 100%, 47% and 11%.
Take `CCCCCC(C)c1cc(O)c2c(c1)OC(C)(C)C=C2C1=CCN(Cc2ccccc2)CC1` (centres undefined): the Inhibition in assay [1] came to 96%; in assay [2], 96%; in assay [3], 13%.
Take `CC(C)N1CCN(C(CN2CCN(CCCOc3ccc4ccccc4c3)CC2)c2ccc(F)cc2)CC1.Cl` (centres undefined): the values for the Inhibition in assay [1], in assay [2] and in assay [3] were 100%, 91% and 59%, respectively.
For `Cc1cc(N[C@@H](CC(C)C)C(=O)Nc2ccccc2)nc(Nc2ccccc2)n1.O=C(O)C(F)(F)F`, the Inhibition is reported as 99% in assay [1], 93% in assay [2] and 0% in assay [3].
Regarding `COc1ccc(CN2CCC(NCc3cccc(C(F)(F)F)c3)CC2)cc1.O=C(O)C(F)(F)F`, the figures for the Inhibition in assay [1], in assay [2] and in assay [3] were 99%, 8% and 6%, respectively.
For the compound `O=c1c(Br)c(C(F)(F)F)[nH]c2ccc(Oc3ccccc3)cc12`, the results for the Inhibition in assay [1], in assay [2] and in assay [3] were 91%, 17% and 6%, respectively.
The matching figures for `Cc1cc(OC(C)C(=O)N2CCc3ccccc32)ccc1Cl` (centres undefined): 89%, 54% and 20%.
Consider `Cc1ccc(Nc2nc(C)cc(N3CCN(c4ccccc4)CC3)n2)cc1`, for which the values for the Inhibition in assay [1], in assay [2] and in assay [3] were 93%, 72% and 4%, respectively.
Turning to `CCCOc1ccc(N2C(N)=NC(N)=NC2(C)C)cc1.Cl`, the Inhibition is given as 97% in assay [1], 2% in assay [2] and 1% in assay [3].
The matching figures for `Cc1ccc(NC(=O)Nc2ccc(Cl)c(C(F)(F)F)c2)cc1-c1ccc(C(=O)NCCN2CCOCC2)cc1`: 98%, 31% and 52%.
Take `CCC1N=C(N)N=C(N)N1OCc1ccc(Cl)c(Cl)c1` (centres undefined): the Inhibition in assay [1] is listed as 93%; in assay [2] it was 90%; in assay [3] it was 54%.
Consider `Cc1cc(N[C@@H](Cc2ccccc2)C(=O)Nc2ccccc2)nc(NCC2CCCCC2)n1.O=C(O)C(F)(F)F`, for which the Inhibition in assay [1] came out at 98%; in assay [2], 55%; in assay [3] it was 12%.
As for `O=C(O)C(F)(F)F.OC1(Cc2ccccc2)CCN(Cc2cccc(-c3c[nH]c4nc(NC5CCCC5)ncc34)c2)CC1`, the Inhibition was 96% in assay [1], 35% in assay [2] and 45% in assay [3].
Consider `COc1ccc(N2CCN(CCCNC(=O)c3ccc(NC(=O)c4cc(Cl)cc(Cl)c4)cc3)CC2)c(OC)c1`, for which the Inhibition came to 100% in assay [1], 79% in assay [2] and 21% in assay [3].
The matching figures for `CNc1nc(Nc2ccccc2C)nc2ccccc12.Cl`: 100%, 81% and 17%.
Regarding `O=C(CCc1c[nH]cn1)Nc1cccc(-c2cccc(-c3nc4ccccc4[nH]3)c2)c1`, the figures for the Inhibition in assay [1], in assay [2] and in assay [3] were 100%, 25% and 8%, respectively.
On to `COc1ccc(CNC2Cc3ccccc3C2)cc1-c1ccc(OC)c(S(=O)(=O)NCCN2CCCC2)c1.O=C(O)C(F)(F)F`, for which the values for the Inhibition in assay [1], in assay [2] and in assay [3] were 100%, 97% and 31%, respectively.
For the compound `Cc1cc(C(=O)Nc2ccc3c(c2)CCN3C2CCN(Cc3ccc4nsnc4c3)C2)no1` (centres undefined), the Inhibition in assay [1] is listed as 90%; in assay [2] it was 94%; in assay [3], 0%.
`Nc1ccc(-c2ccc(NC(=O)Nc3ccccc3)cc2)cn1`: the values for the Inhibition in assay [1], in assay [2] and in assay [3] were 91%, 93% and 0%, respectively.
Turning to `N#CN1CC[C@H](CS(=O)(=O)c2cccc(Br)c2)C1`, the Inhibition in assay [1] is 88%; in assay [2] it was 74%; in assay [3], 8%.
For the compound `COc1ccc(-c2ccc3c(-c4cccc(S(C)(=O)=O)c4)cnc(N)c3c2)cc1`, the Inhibition in assay [1] is 89%; in assay [2], 12%; in assay [3], 41%.
For `CCC(=O)Nc1cc(=O)[nH]c2nc(-c3ccc(Cl)cc3)nn12`, in that order: 84%, 62% and 3%.
